According to PubChem BioAssay AID1508621 (National Center for Advancing Translational Sciences (NCATS), 2021):
Records with an inconclusive call do not appear. The source made the active and inactive calls. Calls follow the shape of the dose curve; as a rule, active = well fitted inhibition curve with a large enough effect; inconclusive = small, poorly fitted or top-dose-only effect; inactive = no such curve, though single readings can be large or run the other way.

experiment: Confirmatory qHTS for Identification of Small Molecule Inhibitors of Huntingtin Promoter Activity; conditions: HEK293 HTT promoter firefly luciferase reporter, 24 h; series mostly up to 57.5 µM; also: nearly all actives have a fitted effect of over 65% in size
In short: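 Plated reporter HEK293 cells (24 h) received library compounds at up to 57.5 uM final or 50 uM PTC124, incubated 24 h at 37C; firefly luciferase luminescence was then recorded with Dual-Glo reagent.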
Potency is read from the fitted curve at half-maximal effect.

Potency, inactive:
Cc1ccc2nc(CSc3nnc(NC(=O)COc4ccccc4)s3)cc(=O)n2c1
CN(C)Cc1c(C(=O)NCCOc2ccc(C(=O)NO)cc2)oc2ccccc12
Cc1ccc2nc(-c3ccncc3)c(Nc3ccccc3C)n2c1
O=C(CSc1ccc(-c2ccccn2)nn1)Nc1ccc(F)c(F)c1
Cc1cccc(C2C=C(c3ccc(F)cc3)Nc3nc4ccccc4n32)c1 (configuration not stated)
COc1ccccc1C1CC(=O)NC(C)=C1C(=O)OC1CCCCCC1 (configuration not stated)
Cc1ccc(S(=O)(=O)n2nc(-c3ccccc3)nc2NCc2ccccc2Cl)cc1
O=C(Cc1ccccc1)Nc1cccc(-c2cn3cccnc3n2)c1
Cc1cc(C)c(Cn2c3ccccc3c3cnn(CC(=O)N4CCCCC4)c(=O)c32)c(C)c1
COc1cccc(-c2cn3c(n2)sc2cc(C(=O)NCc4cccs4)ccc23)c1
CCOC(=O)C1CCN(C(=O)Cn2c(-c3cccs3)cc3cc(Cl)ccc32)CC1
Cc1ccc(S(=O)(=O)Nc2cccc(-c3ccc(N4CCCCC4)nn3)c2)s1
Cc1cccc(CSc2cn(CC(=O)N3CCOCC3)c3ccccc23)c1
Cc1ccc(C)c(-n2nnc(C(=O)Nc3ccc(Br)cc3)c2C)c1
Cc1ccccc1OCC(=O)Nc1ccccc1C(=O)OCc1cc(=O)n2c(C)csc2n1
O=C(CSc1nccn1Cc1ccc(F)cc1)Nc1nc2ccccc2s1
COc1ccc(C(C)n2c(C)c3c(C)nnc(C)c3c2C)cc1 (configuration not stated)
O=C(C=Cc1cccc(S(=O)(=O)Nc2ccccc2)c1)NO
CCN(CC)CCOc1ccc(C(=C(Cl)c2ccccc2)c2ccccc2)cc1

Potency, active:
CCc1ccccc1-n1c(SCC(=O)Nc2ccc(C)cc2)nc2n[nH]c(C)c2c1=N 13.5 µM
CCS(=O)(=O)c1ncc(Cl)c(C(=O)NCc2ccc(OC)cc2)n1 19 µM
Cc1ccccc1OCc1ccc(-c2nc(C#N)c(NCc3cccnc3)o2)o1 19 µM
